Consider 26 molecules from PubChem BioAssay (EPA / NIEHS).

The nature of test [1]: ATG_XTT_Cytotoxicity: Cytotoxicity Assessment in the Attagene TRANS-FACTORIAL HepG2 Assay (AID 2283584).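 On AC50: cells exposed to compound for 24 h before reading; active means loss of viability signal versus DMSO baseline.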 The gist of the method:
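Cells: human HepG2, transiently transfected with MRTU reporter constructs. Exposure 24 h. Readout: XTT, cell number. Baseline/neg ctrl DMSO; loss-of-signal scored.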

Test [2] relates to Thyroperoxidase (TPO), gene 54314. Nature of the test: CCTE_Simmons_AUR_rTPO: CCTE's Amplex UltraRed Assay for Thyroperoxidase (TPO) Inhibition, Simmons Lab (AID 2283662).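 Further: potency for loss of signal meaning inhibition of peroxidase activity.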 The gist of the method: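 Endpoint is decreased Amplex UltraRed fluorescence after a 30-min, 37C reaction of rat thyroid microsomes with 300 uM H2O2. Eight test concentrations (5 nM–87.5 uM final) in 0.5% DMSO, three biological replicates each.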

Test [3] is described as follows: CCTE_Simmons_CellTiterGLO_HEK293T: Viability Assessment in CCTE's Assays for Thyroperoxidase (TPO) Inhibition, Simmons Lab (AID 2283665).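 On AC50: cells exposed to compound for 24 h before readout; actives reduce ATP signal below DMSO vehicle meaning cytotoxicity.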 The gist of the method: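 HEK293T, 10 000 cells/well, DMEM + 1% FBS; 8-pt titration 5 nM–87.5 uM [final], 0.5% DMSO; 24 hr, 37C, 5% CO2; CellTiter-Glo luminescence; n=3 biological replicates.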
Background: ATP-based viability assays read luminescence as a measure of living cells.

Test [4] deals with Luciferin 4-monooxygenase (Photinus pyralis) (UniProt P08659). Briefly: CCTE_Simmons_QuantiLum_inhib_2: CCTE's Firefly Luciferase Inhibition Assay, Simmons Lab (AID 2283767).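 On AC50: potency for inhibitors that lower luciferase luminescence relative to DMSO.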 The gist of the method: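 Luminescence loss relative to DMSO vehicle defines inhibition; detection reagent containing 150 uM D-luciferin and 147 uM dATP (final, pH 7.8) is injected immediately before each read. Enzyme is preincubated with an 8-point titration (5 nM–87.5 uM final) for 30 min at 37C.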

Test [5] concerns the target Cellular tumor antigen p53 (Homo sapiens) (UniProt P04637). Nature of the test: TOX21_p53_BLA_p2_ratio: Tox21 HCT-116 p53 Agonism Beta-lactamase Assay, Ratio, Phase 2 (AID 2283592). The gist of the method:
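HCT116 p53-bla; 4000 cells/well; 5 h pre-incubation; cpd in DMSO, 217-fold dilution; 16 h 37C/5% CO2; CCF4-AM 2 h RT; Ex 405, Em 460/530 ratio; DMSO = baseline; positive fitting direction.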

A short description of test [6]: TOX21_p53_BLA_p3_viability: Viability Assessment in the Tox21 HCT-116 p53 Agonism Beta-lactamase Assay, Phase 3 (AID 2283593).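 Further: cells exposed to compound for 16 h before reading.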 The procedure, abridged:
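Cellular ATP was quantified by CellTiter-Glo luminescence, read after 30 min at room temperature. Beforehand, HCT116 cells (4000/well) received compound 5 h post-seeding, 217-fold diluted from DMSO, then incubated 16 h at 37C.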

Test [7] addresses Cellular tumor antigen p53 (Homo sapiens) (UniProt P04637). Nature of the test: TOX21_p53_BLA_p3_ratio: Tox21 HCT-116 p53 Agonism Beta-lactamase Assay, Ratio, Phase 3 (AID 2283596). The procedure, abridged:
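HCT116 p53-bla cells (4000/well) given compound in DMSO (217-fold dilution) after 5 h, incubated 16 h at 37C. CCF4-AM substrate 2 h at room temperature; 460/530 nm emission ratio, gain fitted against DMSO.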

The nature of test [8]: TOX21_p53_BLA_p4_viability: Viability Assessment in the Tox21 HCT-116 p53 Agonism Beta-lactamase Assay, Phase 4 (AID 2283597).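 Further: hits lower the luminescence signal meaning cytotoxicity.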 The gist of the method:
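Cells plated, 5 h pre-incubation; DMSO compounds pinned (217-fold dilution); 16 h, 37C/5% CO2; CCF4-AM 2 h RT; CellTiter-Glo 30 min RT; luminescence read.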

Test [9] addresses Cellular tumor antigen p53 (Homo sapiens) (UniProt P04637). Nature of the test: TOX21_p53_BLA_p5_ratio: Tox21 HCT-116 p53 Agonism Beta-lactamase Assay, Ratio, Phase 5 (AID 2283599). The gist of the method:
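Beta-lactamase reporter ratio (blue 460 nm over green 530 nm, 405 nm excitation) after 2 h CCF4-AM loading, in HCT-116 cells exposed 16 h at 37 C to compounds pinned at 217-fold dilution. Increases relative to DMSO baseline scored.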

A short description of test [10]: ACEA_AR_agonist_AUC_viability: ACEA Biosciences xCELLigence Real-Time Cell Analysis on Androgen Receptor Agonism for Viability (AID 2283775). The gist of the method:
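Real-time impedance tracking of 22Rv1 growth, readings every 5 min for 5 h then hourly; area-under-curve viability endpoint at 80 hours, relative to DMSO. Compounds at eight concentrations, 1:4 steps, top 100 uM, n = 2.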

Test [11] is described as follows: ACEA_AR_antagonist_AUC_viability: ACEA Biosciences xCELLigence Real-Time Cell Analysis on Androgen Receptor Antagonism for Viability (AID 2283776).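 Further: 22Rv1 human prostate cancer cells growing on impedance electrode plates; hits lower the growth signal relative to DMSO meaning cytotoxicity.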 The gist of the method: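 Viability endpoint from label-free cell-index monitoring: 22Rv1 cultures treated with an eight-point 1:4 dilution series starting at 100 uM final, AUC at 80 h fitted against DMSO.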
A short description of test [12]: CEETOX_H295R_MTT_cell_viability: Viability Assessment in the CeeTox HT-H295R MTT Assay (AID 2283718; active means hit-call score of the fitted dose curve at least 0.9, where 1 is the maximum; inactive means score below 0.9;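 on AC50: curve fitted both ways so AC50 may mark viability loss or gain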). The procedure, abridged:
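MTT reduction (0.5 mg/ml, 4 h at 37 C; absorbance at 570 and 650 nm) gave viability as background-corrected percent change versus controls. H295R cells had 48 h forskolin (10 uM) prestimulation, then 48 h chemical exposure at 0.1% DMSO.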

Test [13] is described as follows: TOX21_p53_BLA_p2_viability: Viability Assessment in the Tox21 HCT-116 p53 Agonism Beta-lactamase Assay, Phase 2 (AID 2283591).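 Further: compound exposure lasted 16 h at 37 °C; actives lower the ATP signal meaning cytotoxicity.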 The procedure, abridged:
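Cytotoxicity readout: CellTiter-Glo ATP luminescence, 30 min at room temperature, after the beta-lactamase read. Cells were HCT116 exposed 16 h at 37C to compounds pin-transferred at 217-fold dilution from DMSO stocks.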

In test [14] the target is Cellular tumor antigen p53 (Homo sapiens) (UniProt P04637). Briefly: TOX21_p53_BLA_p4_ratio: Tox21 HCT-116 p53 Agonism Beta-lactamase Assay, Ratio, Phase 4 (AID 2283601). The gist of the method: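 Signal is the blue/green (460nm/530nm) ratio of cleaved versus uncleaved CCF4-AM substrate, read after 2 h substrate loading. Cells were HCT116 carrying the p53-responsive beta-lactamase reporter, dosed 16 h at 37C, 5% CO2; CellTiter-Glo measured in parallel.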

Records with an inconclusive call do not appear. Active and inactive are the calls of the source. How the source made its calls, unless noted: active means hit-call score of the fitted dose curve at least 0.9, where 1 is the maximum; inconclusive means response in the unintended direction; inactive means score below 0.9.

Sequence of Luciferin 4-monooxygenase (Photinus pyralis) (P08659 whole entry, looked up): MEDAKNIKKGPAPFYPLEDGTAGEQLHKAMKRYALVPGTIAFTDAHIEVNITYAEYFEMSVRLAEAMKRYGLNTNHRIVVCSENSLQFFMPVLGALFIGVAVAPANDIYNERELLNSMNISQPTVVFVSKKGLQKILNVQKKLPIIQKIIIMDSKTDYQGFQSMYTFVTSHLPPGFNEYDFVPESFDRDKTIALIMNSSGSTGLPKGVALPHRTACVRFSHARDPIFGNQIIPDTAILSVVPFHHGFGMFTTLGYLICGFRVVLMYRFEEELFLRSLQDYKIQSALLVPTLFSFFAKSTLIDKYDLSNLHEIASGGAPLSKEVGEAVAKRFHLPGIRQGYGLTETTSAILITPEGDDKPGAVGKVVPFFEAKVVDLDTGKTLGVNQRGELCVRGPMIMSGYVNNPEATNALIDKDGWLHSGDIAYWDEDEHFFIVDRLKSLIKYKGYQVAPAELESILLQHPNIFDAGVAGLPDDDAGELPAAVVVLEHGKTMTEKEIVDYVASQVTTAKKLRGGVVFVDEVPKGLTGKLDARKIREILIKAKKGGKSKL
Sequence of Cellular tumor antigen p53 (Homo sapiens) (P04637 whole entry, looked up): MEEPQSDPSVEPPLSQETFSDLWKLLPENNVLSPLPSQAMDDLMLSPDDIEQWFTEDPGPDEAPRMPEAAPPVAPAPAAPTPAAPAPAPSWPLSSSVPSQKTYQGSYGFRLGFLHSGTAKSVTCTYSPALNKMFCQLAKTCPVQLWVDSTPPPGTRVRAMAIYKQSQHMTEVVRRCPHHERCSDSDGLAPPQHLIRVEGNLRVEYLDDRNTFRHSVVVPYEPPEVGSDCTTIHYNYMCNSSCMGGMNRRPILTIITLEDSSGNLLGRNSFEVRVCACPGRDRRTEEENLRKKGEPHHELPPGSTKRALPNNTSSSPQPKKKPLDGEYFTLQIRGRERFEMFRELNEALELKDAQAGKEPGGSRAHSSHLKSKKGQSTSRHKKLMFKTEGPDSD

With `CCN(Cc1cccc(S(=O)(=O)O)c1)c1ccc(C(=C2C=CC(=[N+](CC)Cc3cccc(S(=O)(=O)O)c3)C=C2)c2ccc(O)cc2S(=O)(=O)[O-])cc1`, the result in test [1] was inactive. Besides, the results for the half-maximal activity concentration (AC50) in test [2], in [3] and in [4] were 19.1 µM (active), 7.74 µM (active) and 3.86 µM (active), respectively.

With `CCCCCCOC(=O)c1ccccc1O`, the outcome in test [1], in [5], in test [6], in [7], in test [8] and in test [9] was inactive. Besides, the molecule was called inactive in [10] and in test [11].

With `CC(=O)Nc1ccc(N=Nc2cc(C)ccc2O)cc1`, the call in [1] and in test [12] was inactive.

With `O=C(OCCOCCOCCOC(=O)c1ccccc1)c1ccccc1`, the result in [1], in test [13], in test [5] and in [14] was inactive. For the same molecule, the AC50 (in general, the midpoint of the concentration-response curve, whichever way the signal moves) is 82.1 µM (active) in [9] and 0.195 µM (active) in test [11].

As for `CCC(=O)OCCc1ccccc1`, the outcome in [5], in test [7], in [9] and in test [14] was inactive.

With `CCc1ccc(C(c2ccc(CC)cc2)C(Cl)Cl)cc1`, the molecule was classed as inactive in test [13], in test [5], in test [6], in test [7], in test [8] and in test [9]. The outcome in [14] was inactive.

In the case of `Cc1cc(C)cc(O)c1`, the result in test [1], in test [13], in test [5], in test [7], in test [9] and in [14] was inactive. In test [11], the outcome was inactive.

With `[Co]`, the molecule was called inactive in test [10].

Turning to `Nc1ccc(Oc2cccc(Oc3ccc(N)cc3)c2)cc1`, the outcome in test [1] and in test [12] was inactive.

As for `c1ccc(B(c2ccccc2)c2ccccc2)cc1`, the molecule was called inactive in test [1], in test [13], in test [6], in test [8], in [9] and in [14]. Further, the result in test [10] and in [11] was inactive. Besides, the AC50 was 29.2 µM (active) in test [2], 90.1 µM (active) in [3], 50 µM (active) in [12] and 53.8 µM (active) in [4].

As to `CCCCCCCOC(=O)c1ccccc1C(=O)OCCCCCCC`, the molecule was classed as inactive in [1] and in [12].

For `CC/C=C\CCOC(=O)c1ccccc1`, the result in [1], in test [5], in [7], in test [8], in test [9] and in test [14] was inactive.

Turning to `CCCCOc1ccc(N)cc1`, the outcome in test [13], in [5], in [7], in [8], in test [9] and in test [3] was inactive. Besides, in [4], the call was inactive. The AC50 in test [2] is 0.869 µM (active).

With `COC(=O)C1CCC(C(=O)OC)CC1` (stereo not given), the result in [1], in test [5], in test [6], in test [7], in [8] and in [9] was inactive. Besides, the outcome in test [14], in test [12], in [10] and in test [11] was inactive.

`CC/C=C\CCOC(C)=O`: the result in [1], in [13], in test [6], in test [7], in test [9] and in test [14] was inactive. The result in test [10] and in test [11] was inactive.

Take `Nc1ccc(S(=O)(=O)Nc2nccs2)cc1`: the result in [5], in test [6], in [7], in [9] and in test [14] was inactive.

Regarding `CCCCCCC(C)OC(=O)CCCCC(=O)OC(C)CCCCCC` (stereo not given), the molecule was called inactive in [1] and in test [11].

`FC(F)(F)C(F)(F)C(F)(F)C(F)(F)CCI`: the result in [7], in [9] and in test [14] was inactive.

Regarding `CCCCCCS`, the molecule was classed as inactive in test [1] and in [12].

Consider `CCCCC(CC)COP(=O)(O)OCC(CC)CCCC` (stereo not given), for which the AC50 in test [1] is 146 µM (active). Further, in test [11], the outcome was inactive.

As for `CC(CCl)OP(=O)(OC(C)CCl)OC(C)CCl` (stereo not given), the outcome in [1], in test [13], in test [6], in test [7], in test [8] and in test [14] was inactive. Also, the call in test [10] and in [11] was inactive.

`CC(Cc1ccc(O)c(O)c1)C(C)Cc1ccc(O)c(O)c1` (stereo not given): the molecule was called inactive in [1], in [10] and in [11]. Further, the AC50 was 63.6 µM (active) in test [13]; 86.7 µM (active) in test [6]; 75.1 µM (active) in test [7]; 46.1 µM (active) in [8]; 81.3 µM (active) in test [9]; 75.5 µM (active) in test [14]. Moreover, the AC50 in [2] is 0.55 µM (active); in test [3] it was 87 µM (active); in test [12] it was 37.4 µM (active); in [4], 16.1 µM (active).

As for `CN(C)Cc1ccccc1O`, the molecule was classed as inactive in [1], in test [13], in test [5], in test [8], in test [9] and in test [14]. For the same molecule, the result in test [11] was inactive.

`CC(C)OC(=O)c1ccccc1C(=O)OC(C)C`: the outcome in test [1], in [12], in test [10] and in [11] was inactive.

Turning to `Oc1ccc(Nc2ccccc2)cc1`, the result in [5], in test [6], in [7], in [9] and in [14] was inactive.

For the molecule `Cc1cccc(N(C)C)c1`, the molecule was called inactive in test [1] and in test [12].
